PubChem BioAssay AID1159580 (chemical genetic matrix, 2015)
Several values for one entry are separate records, joined by “and”; a condition that tells them apart may be missing. Equal values may be shown once. In all, about 5,500 compounds went through this assay and about 2,000 (36%) were called active. About 18% were inconclusive and are not listed. Rule as the data show it: active = normalized growth mostly below about 0.91 (no sharp cut-off); inconclusive = no clear call, values can overlap the other calls; inactive = mostly above about 0.92. Some of the results follow.

Assay: chemical genetic growth profiling, strain panel (AID 1159580);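 also: tested at 20 µM; growth read once vehicle control cultures reached saturation at 30 °C; 1 = growth at the plate median or of vehicle wells; lower values mean less growth of the strain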
Settings: S. cerevisiae deletion strains, growth OD
[1] = locus YDL101C, strain DUN1, hits give low values
[2] = locus YHR030C, strain SLT2, hits give low values
[3] = locus YHR079C, strain IRE1, hits give low values
[4] = locus YJL095W, strain BCK1, hits give low values
[5] = locus YJR066W, strain TOR1, hits give low values
[6] = locus YLR113W, strain HOG1, hits give low values
[7] = locus YNL183C, strain NPR1, hits give low values
[8] = locus YOR061W, strain CKA2, hits give low values
[9] = locus YOR231W, strain MKK1, hits give low values
[10] = locus YPL256C, strain CLN2, hits give low values

Measured: normalized growth

CC1SC(c2cccnc2)N(c2ccc(F)cc2F)C1=O (stereo unspecified)
inactive: locus YAR019C, strain CDC15, hits give low values 1 | locus YBL105C, strain PKC1, hits give low values 0.987 | locus YBR135W, strain CKS1, hits give low values 0.982 | locus YBR136W, strain MEC1, hits give low values 0.99 | locus YBR160W, strain CDC28, hits give low values 0.983 | locus YDL017W, strain CDC7, hits give low values 0.985 | locus YDL028C, strain MPS1, hits give low values 0.994 | [1] 0.985 | locus YDL108W, strain KIN28, hits give low values 1 | locus YDL132W, strain cdc53, hits give low values 0.981 | locus YDL214C, strain PRR2, hits give low values 1.01 | locus YDR052C, strain DBF4, hits give low values 0.981 | locus YDR054C, strain cdc34, hits give low values 0.981 | locus YDR226W, strain ADK1, hits give low values 0.974 | locus YDR477W, strain SNF1, hits give low values 0.981 | locus YER123W, strain YCK3, hits give low values 0.942 | locus YER133W, strain GLC7, hits give low values 0.99 | locus YFL009W, strain cdc4, hits give low values 0.981 | locus YFL029C, strain CAK1, hits give low values 0.997 | locus YFR003C, strain YPI1, hits give low values 0.991 | locus YFR019W, strain FAB1, hits give low values 0.933 | locus YFR028C, strain CDC14, hits give low values 0.979 | locus YGR040W, strain KSS1, hits give low values 0.974 | locus YGR052W, strain FMP48, hits give low values 0.931 | locus YGR092W, strain DBF2, hits give low values 0.965 | [2] 1.01 | [3] 0.972 | locus YHR082C, strain KSP1, hits give low values 0.925 | locus YHR205W, strain SCH9, hits give low values 1 | locus YIL147C, strain SLN1, hits give low values 0.992 | [4] 0.946 | locus YJL128C, strain PBS2, hits give low values 0.988 | locus YJL157C, strain FAR1, hits give low values 1 | locus YJR016C, strain ILV3, hits give low values 0.986 | locus YJR066W, strain TOR1 (second series), hits give low values 0.966 | [5] 0.82 | locus YKL048C, strain ELM1, hits give low values 1 | locus YKL067W, strain YNK1, hits give low values 1.02 | locus YKL101W, strain HSL1, hits give low values 1.02 | locus YKL193C, strain SDS22, hits give low values 0.973 | locus YKL203C, strain TOR2, hits give low values 0.965 | [6] 0.957 | locus YLR133W, strain CKI1, hits give low values 1.01 | locus YLR403W, strain SFP1, hits give low values 0.976 | locus YML070W, strain DAK1, hits give low values 1.02 | locus YMR001C, strain CDC5, hits give low values 0.984 | locus YMR205C, strain PFK2 (second series), hits give low values 1.02 | locus YMR277W, strain FCP1, hits give low values 0.978 | locus YNL006W, strain LST8, hits give low values 0.986 | locus YNL020C, strain ARK1, hits give low values 1.01 | locus YNL161W, strain CBK1, hits give low values 0.976 | [7] 0.968 | locus YNL207W, strain RIO2, hits give low values 0.975 | locus YNL222W, strain SSU72, hits give low values 0.983 | locus YNL307C, strain MCK1 (second series), hits give low values 1 | locus YOL078W, strain AVO1, hits give low values 0.976 | locus YOL136C, strain PFK27, hits give low values 1.03 | [8] 0.995 | locus YOR119C, strain RIO1, hits give low values 0.833 | [9] 0.936 | locus YOR329C, strain SCD5, hits give low values 0.979 | locus YPL031C, strain PHO85, hits give low values 0.981 | locus YPL153C, strain RAD53, hits give low values 0.968 | locus YPL204W, strain HRR25, hits give low values 0.972 | locus YPL209C, strain IPL1, hits give low values 0.979 | [10] 0.954 | locus YPR025C, strain CCL1, hits give low values 0.984 | locus YPR106W, strain ISR1, hits give low values 1 | locus YPR111W, strain DBF20, hits give low values 0.998 | strain NNK1, hits give low values 0.992 | strain TSCII, hits give low values 0.985

CN1C(=O)CC[C@H]1c1cccnc1
inactive: locus YBR021W, strain FUR4, hits give low values 1 | locus YBR229C, strain ROT2, hits give low values 1 | locus YCL029C, strain bik1, hits give low values 1.02 | locus YDL035C, strain GPR1, hits give low values 1.02 | locus YDL074C, strain BRE1, hits give low values 1.04 | [1] 1.01 | locus YDL134C, strain PPH21, hits give low values 1 | locus YDL185W, strain tfp1, hits give low values 1.03 | locus YDL192W, strain arf1, hits give low values 1.01 | locus YDR101C, strain arx1, hits give low values 1.05 | locus YDR150W, strain NUM1, hits give low values 0.992 | locus YDR162C, strain NBP2, hits give low values 1.01 | locus YDR318W, strain mcm21, hits give low values 1.02 | locus YDR388W, hits give low values 1.02 | locus YDR502C, strain sam2, hits give low values 1.04 | locus YEL061C, strain CIN8, hits give low values 0.993 | locus YER110C, hits give low values 1.03 | locus YER155C, strain BEM2, hits give low values 0.992 | locus YER167W, strain BCK2, hits give low values 0.997 | locus YGL078C, strain dbp3, hits give low values 1.03 | locus YGL086W, strain mad1, hits give low values 1.03 | locus YGL248W, strain PDE1, hits give low values 1.02 | locus YGR135W, strain pre9, hits give low values 1.01 | locus YGR229C, strain SMI1, hits give low values 1.01 | locus YGR252W, strain gcn5, hits give low values 1.11 | [2] 0.997 and 1.05 | locus YHR079C, strain IRE1 (second series), hits give low values 1.03 | [3] 1.04 | locus YHR094C, strain hxt1, hits give low values 1.01 | locus YHR129C, strain ARP1, hits give low values 0.993 | locus YHR200W, strain rpn10, hits give low values 1.01 | locus YIL066C, strain RNR3, hits give low values 1.01 | locus YIL073C, strain SPO22, hits give low values 1.07 | locus YIL125W, strain kgd1, hits give low values 1.02 | locus YIR030C, strain dcg1, hits give low values 1.02 | [4] 1.01 and 1.02 | locus YJL134W, strain LCB3, hits give low values 0.996 | locus YJL168C, strain set2, hits give low values 1 | locus YJL187C, strain SWE1 (second series), hits give low values 1.01 | locus YJR043C, strain POL32, hits give low values 1.02 | [5] 0.992 | locus YKL009W, strain mrt4, hits give low values 1.03 | locus YKL068W, hits give low values 1.01 | locus YKL085W, strain MDH1 (second series), hits give low values 1.01 | locus YKL085W, strain MDH1, hits give low values 1.01 | locus YKL190W, strain CNB1, hits give low values 1 | locus YKR001C, strain vps1, hits give low values 1.03 | locus YLR039C, strain RIC1, hits give low values 1.02 | locus YLR058C, strain SHM2, hits give low values 1 | locus YLR102C, strain apc9, hits give low values 1.02 | [6] 1.06 | locus YLR262C, strain YPT6, hits give low values 1.04 | locus YLR268W, strain sec22, hits give low values 1.03 | locus YLR330W, strain CHS5, hits give low values 0.999 | locus YLR342W, strain FKS1 (second series), hits give low values 1.01 | locus YLR371W, strain rom2, hits give low values 0.983 | locus YLR418C, strain cdc73, hits give low values 1.03 | locus YML016C, strain PPZ1, hits give low values 0.993 | locus YML032C, strain rad52, hits give low values 1.02 | locus YML124C, strain tub3, hits give low values 1.01 | locus YMR078C, strain ctf18, hits give low values 1.02 | locus YMR223W, strain ubp8, hits give low values 1.01 | locus YMR263W, strain SAP30, hits give low values 1 | locus YMR307W, strain GAS1, hits give low values 0.998 | locus YNL067W, strain RPL9B, hits give low values 1.01 | [7] 0.992 | locus YNL233W, strain BNI4, hits give low values 1.01 | locus YNL250W, strain rad50, hits give low values 1.02 | locus YNL271C, strain bni1, hits give low values 1.02 | locus YNL298W, strain CLA4, hits give low values 1.04 | locus YNL307C, strain MCK1, hits give low values 1.03 | locus YNL322C, strain KRE1, hits give low values 0.993 | locus YNR052C, strain pop2, hits give low values 1.02 | locus YOL006C, strain TOP1, hits give low values 1.04 | locus YOL012C, strain htz1 0.58 | locus YOL147C, strain pex11, hits give low values 1.04 | [8] 1.01 | locus YOR069W, strain VPS5, hits give low values 0.997 | locus YOR136W, strain idh2, hits give low values 1.02 | locus YOR144C, strain elg1, hits give low values 1.01 | locus YOR184W, strain ser1, hits give low values 1.03 | [9] 1.04 | locus YOR316C, strain cot1, hits give low values 1.04 | locus YPL241C, strain CIN2, hits give low values 0.995 | [10] 1.16 | locus YPR119W, strain clb2, hits give low values 1 | locus YPR141C, strain kar3, hits give low values 1 | locus YPR163C, strain tif3, hits give low values 1.06 | locus YPR167C, strain met16, hits give low values 1.01 | strain wtn01, hits give low values 1.04
